“And” between values parts separate entries of the source, which are not always exact repeats. Identical values can stand only once. Inconclusive results are not listed. The source made the active and inactive calls. Calls follow the shape of the dose curve; as a rule, active = well fitted cell-killing curve with a large enough effect; inconclusive = small, poorly fitted or top-dose-only effect; inactive = flat fitted curve, though single readings scatter.
Assay: Cellular viability qHTS for adrenocortical cancer (ACC) cell line SW-13 (AID 1963989); also: nearly all actives have a fitted effect of over 65% in size;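 as to activity (max response): cells grown in serum-free medium with ITS supplement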
Conditions: SW-13 ACC cells viability, CellTiter-Glo, 48 h; activity (max response): active compounds read low
Summary of the method: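 Here, serum-free SW-13 cultures were dosed up to 46 uM. Following 48 h, ATP-dependent luminescence (CellTiter-Glo) reported viable cells, and logistic modeling produced IC50 values.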
% is scaled to controls: 0 for no effect and ±100 for the full control effect; potency is read from the fitted curve at half-maximal effect.

SMILES | Potency | activity (max response)
NC[C@@](O)(c1ccc(Cl)cc1)c1ccc(-c2cn[nH]c2)cc1 | 12.6 µM (active) | –
CCN(C(=O)c1ccccc1OC)c1cc2c(cc1N1CCNC[C@H]1C)n(C)c(=O)n2C | – | 1.48% (inactive)
NC(=O)c1ncn([C@@H]2O[C@H](CO)[C@@H](O)[C@H]2O)c1O | – | 14.2% (inactive) and 14.7% (inactive) and 8.98% (inactive)
COc1ccc(CNC(=O)c2cc(-c3cncc(Cl)c3)cnc2-c2ccccn2)nc1OC | – | -20.5% (inactive)
CC(C(=O)O)c1ccc2c(c1)[nH]c1ccc(Cl)cc12 (stereo unspecified) | – | -19.1% (inactive)
COc1ccc(Cc2cnc(N)nc2N)cc1OC | – | 8.41% (inactive)
CN(C)CCOc1ccccc1Cc1ccccc1 | – | 9.36% (inactive)
Cc1oc(=O)oc1COC(=O)[C@@H]1N2C(=O)[C@@H](NC(=O)[C@H](N)c3ccccc3)[C@H]2SC1(C)C | – | 7.35% (inactive)
O=Cc1ccc(O)c(O)c1O | – | -7.42% (inactive)
CN(C)CCCOc1nn(Cc2ccccc2)c2ccccc12 | 11.6 µM (active) | –
CC(=O)O[C@]1(C(C)=O)CC[C@H]2[C@@H]3C[C@H](C)C4=CC(=O)CC[C@]4(C)[C@H]3CC[C@@]21C | – | -20.8% (inactive)
CC(C)(Cc1ccc2ccccc2c1)NC[C@@H](O)COc1cccc(Cl)c1C#N | 6.31 µM (active) | –
CCCCNc1ncc2c(-c3ccc(F)cc3)nn(CC3CCC(N)CC3)c2n1 (stereo unspecified) | 11.3 µM (active) | –
Cc1cccc(C)c1NC(=O)c1ccc(N)cc1 | – | 6.32% (inactive)
CC(C)COCC(CN(Cc1ccccc1)c1ccccc1)N1CCCC1 (stereo unspecified) | 4.11 µM (active) and 28.2 µM (active) | –
CN1C(=O)N[C@H](Cc2c[nH]c3c(Cl)cccc23)C1=O | – | -3.83% (inactive)
CN(C)CCOc1ccc(/C(=C(/CCCl)c2ccccc2)c2ccccc2)cc1 | – | -6.2% (inactive)
CCOC(=O)c1cnc2c(cnn2CC)c1NN=C(C)C | – | 7.42% (inactive)

SMILES | Potency | activity (max response)
C/C=C/C[C@@H](C)C(=O)[C@H]1C(=O)N[C@@H](C(C)C)C(=O)N(C)CC(=O)N(C)[C@@H](CC(C)C)C(=O)N[C@@H](C(C)C)C(=O)N(C)[C@@H](CC(C)C)C(=O)N[C@@H](C)C(=O)N[C@H](C)C(=O)N(C)[C@@H](CC(C)C)C(=O)N(C)[C@@H](CC(C)C)C(=O)N(C)[C@@H](C(C)C)C(=O)N1C | – | 4.11% (inactive)
C#CC[C@H](c1nc2cc(Cl)ccc2c(=O)n1Nc1ccccc1)N(CCCN)C(=O)c1cccc(Cl)c1F | 0.251 µM (active) | –
c1ccc2sc(SN3CCOCC3)nc2c1 | – | 3.28% (inactive)
C[C@H](N)[C@H](O)c1cccc(O)c1 | – | 0.409% (inactive)
CC(C)Oc1ccc(-c2nn([C@@H](C)c3oc4ccc(F)cc4c(=O)c3-c3cccc(F)c3)c3ncnc(N)c23)cc1F | – | 7.73% (inactive)
O=C(CCCl)NCCc1ccccc1 | – | -1.73% (inactive)
CN(C)C(=O)c1cc2cnc(Nc3ccc(N4CCNCC4)cn3)nc2n1C1CCCC1 | – | -9.21% (inactive)
CN1CCN(Cc2ccc(Nc3ncc(Cl)c(Nc4ccccc4S(=O)(=O)N(C)C)n3)cc2)CC1 | 0.75 µM (active) | –
C[C@@H]1CC(=O)Nc2cccc(-c3cnn(C(C)(C)C)c3)c2N1 | – | 2.32% (inactive)
C[C@@H]1CC(=O)Nc2cccc(-c3ccc4c(c3)c(-c3cnn(C)c3)nn4C)c2N1 | – | -3.66% (inactive)
C[C@@H](O[C@H]1OCCN(Cc2n[nH]c(=O)[nH]2)[C@@H]1c1ccc(F)cc1)c1cc(C(F)(F)F)cc(C(F)(F)F)c1 | 22.4 µM (active) | –
CONC(=O)Nc1ccc(-c2sc3c(c2CN(C)Cc2ccccc2)c(=O)n(-c2ccccc2)c(=O)n3Cc2c(F)cccc2F)cc1 | – | -8.17% (inactive)
CNCc1ccccc1 | – | 8.2% (inactive)
COc1cccc2c1C(=O)c1c(O)c3c(c(O)c1C2=O)C[C@@](O)(C(=O)CO)C[C@@H]3O[C@H]1C[C@H](N)[C@H](O[C@@H]2CCCCO2)[C@H](C)O1 | 0.731 µM (active) | –
O=C(O)/C(S)=C/c1ccc(I)cc1 | – | 9.8% (inactive)
Cc1ccc(S(=O)(=O)Nc2cc(-c3ccc(C#N)s3)ccc2C)cc1 | 0.0447 µM (active) | –
CNC(=O)[C@H]1O[C@@H](n2cnc3c(NCc4cccc(I)c4)nc(Cl)nc32)[C@H](O)[C@@H]1O | – | 2.68% (inactive)
COc1cc(C)[nH]c(=O)c1CN1CCc2c(Cl)cc([C@H](OC)C3COC3)c(Cl)c2C1=O | – | -0.836% (inactive)

From PubChem BioAssay (NCATS)
